Each structure is given as a SMILES string. Active and inactive are the calls of the source.

Experiment [1] can be described thus: optical density shifts of acrAB sulA E. coli – strain DRC41, OD650, 48 h, E. coli filamentation inducer project, primary screen (AID 1152).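 Note: E. coli MC1000 strain DRC41 lacking acrAB efflux pump and sulA.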 The following applies: higher = more signal, called active from +8 up or from −8 down.
Experiment [2] can be described thus: probe aLefty1 binding on compound microarray – biochemical, small-molecule microarray, 635/667 nm fluorescence, primary screen (AID 1153).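 Note: score merges spot fluorescence with signal-to-noise ratio from the scanned slide images.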 The following applies: higher = more signal.
Experiment [3] in a line: plasmodial surface anion channel blockers, osmotic lysis – cell-based, P. falciparum Indochina, OD700, 1 h, primary screen (AID 1154). The following applies: P. falciparum Indochina infected RBC osmotic lysis, higher = more signal, called active from +8 up or from −8 down.
Experiment [4] in a line: plasmodial surface anion channel blockers, osmotic lysis – cell-based, P. falciparum Indochina, OD700, 2 h, primary screen (AID 1155).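 Note: lysis reports solute entry through the parasite surface anion channel PSAC.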 The following applies: P. falciparum Indochina infected erythrocytes, higher = more signal, called active from +8 up or from −8 down.
Experiment [5] can be described thus: changes in parasitized red cell lysis, either direction – P. falciparum Indochina, OD700, 3 h, PSAC antagonist project, primary screen (AID 1156). Particulars: P. falciparum-infected erythrocytes, osmotic lysis, higher = more signal, called active from +8 up or from −8 down.
The nature of experiment [6]: plasmodial surface anion channel blockers, osmotic lysis – cell-based, P. falciparum Indochina, OD700, 18 h, primary screen (AID 1157). The following applies: P. falciparum Indochina infected erythrocytes, osmotic lysis OD700, 18 h; higher = more signal, called active from +8 up or from −8 down.
Experiment [7] can be described thus: S6 kinase pathway phospho-S6 level changes – cell-based, A549, cytoblot, luminescence, serum-stimulated, primary screen (AID 1158).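 Note: serum-stimulated A549 lung adenocarcinoma cells; signal is phosphorylated S6 detected by cytoblot immunostaining with HRP secondary.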 The following applies: 5 h, higher = more signal.
In experiment [8] the target is NADPH oxidase 2 (Homo sapiens) (UniProt P04839). The experiment can be described thus: compounds shifting NOX2 Amplex Red fluorescence – cell-based, HEK293-NOX2, PMA-stimulated, NOX inhibitor project, primary screen (AID 1159). Note: test concentration not given here. The following applies: 45 min, higher = more signal, called active from +8 up or from −8 down.
Experiment [9] addresses NADPH oxidase 4 (Homo sapiens) (UniProt Q9NPH5). Description: compounds shifting NOX4 Amplex Red fluorescence – cell-based, HEK293-NOX4, tetracycline-induced, NOX inhibitor project, primary screen (AID 1160). Particulars: HEK293-NOX4, Amplex Red H2O2 fluorescence, 45 min; higher = more signal, called active from +8 up or from −8 down.
For experiment [10], the target named is NADPH oxidase 5 (Homo sapiens) (UniProt Q96PH1). Description: compounds shifting NOX5 Amplex Red fluorescence – cell-based, HEK293-NOX5, NOX inhibitor project, primary screen (AID 1161). The following applies: HEK293-NOX5, ionomycin, 45 min, higher = more signal.
NADPH oxidase 5 (Homo sapiens), sequence (Q96PH1 whole entry, looked up): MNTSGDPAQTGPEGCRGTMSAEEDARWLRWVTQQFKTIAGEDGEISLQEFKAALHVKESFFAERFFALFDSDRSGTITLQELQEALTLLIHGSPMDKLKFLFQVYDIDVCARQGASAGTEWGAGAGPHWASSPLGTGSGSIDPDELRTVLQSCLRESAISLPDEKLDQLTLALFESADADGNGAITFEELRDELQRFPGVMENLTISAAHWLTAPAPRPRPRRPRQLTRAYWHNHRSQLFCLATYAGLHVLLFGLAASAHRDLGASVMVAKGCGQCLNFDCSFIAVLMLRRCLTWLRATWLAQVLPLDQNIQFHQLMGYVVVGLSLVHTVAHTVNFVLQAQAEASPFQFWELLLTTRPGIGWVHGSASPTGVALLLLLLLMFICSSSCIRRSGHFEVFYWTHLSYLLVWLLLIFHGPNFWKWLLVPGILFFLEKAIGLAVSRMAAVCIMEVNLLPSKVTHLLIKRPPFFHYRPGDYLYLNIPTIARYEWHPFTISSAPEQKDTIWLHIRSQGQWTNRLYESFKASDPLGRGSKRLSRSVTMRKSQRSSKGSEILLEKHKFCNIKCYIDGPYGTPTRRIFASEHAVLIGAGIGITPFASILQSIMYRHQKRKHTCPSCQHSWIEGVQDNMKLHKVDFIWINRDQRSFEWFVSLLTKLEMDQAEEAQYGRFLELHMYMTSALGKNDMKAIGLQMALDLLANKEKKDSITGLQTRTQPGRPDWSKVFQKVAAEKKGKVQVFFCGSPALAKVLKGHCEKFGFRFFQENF

NADPH oxidase 4 (Homo sapiens), sequence (Q9NPH5 whole entry, looked up): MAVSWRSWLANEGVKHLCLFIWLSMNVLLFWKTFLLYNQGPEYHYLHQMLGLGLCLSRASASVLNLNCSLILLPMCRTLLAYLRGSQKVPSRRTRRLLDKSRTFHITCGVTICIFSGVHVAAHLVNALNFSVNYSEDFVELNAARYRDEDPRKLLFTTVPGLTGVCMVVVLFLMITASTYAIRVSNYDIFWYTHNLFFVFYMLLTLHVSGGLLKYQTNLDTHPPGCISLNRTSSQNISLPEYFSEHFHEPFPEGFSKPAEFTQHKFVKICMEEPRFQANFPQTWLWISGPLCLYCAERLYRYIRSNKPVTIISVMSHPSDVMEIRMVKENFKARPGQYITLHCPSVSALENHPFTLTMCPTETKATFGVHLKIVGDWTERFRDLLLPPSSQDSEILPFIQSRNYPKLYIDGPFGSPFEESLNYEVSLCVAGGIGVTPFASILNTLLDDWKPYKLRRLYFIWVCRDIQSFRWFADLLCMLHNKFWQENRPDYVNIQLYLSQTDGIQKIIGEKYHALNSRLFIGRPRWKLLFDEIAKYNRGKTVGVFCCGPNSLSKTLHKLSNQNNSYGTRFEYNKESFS
NADPH oxidase 2 (Homo sapiens), sequence (P04839 whole entry, looked up): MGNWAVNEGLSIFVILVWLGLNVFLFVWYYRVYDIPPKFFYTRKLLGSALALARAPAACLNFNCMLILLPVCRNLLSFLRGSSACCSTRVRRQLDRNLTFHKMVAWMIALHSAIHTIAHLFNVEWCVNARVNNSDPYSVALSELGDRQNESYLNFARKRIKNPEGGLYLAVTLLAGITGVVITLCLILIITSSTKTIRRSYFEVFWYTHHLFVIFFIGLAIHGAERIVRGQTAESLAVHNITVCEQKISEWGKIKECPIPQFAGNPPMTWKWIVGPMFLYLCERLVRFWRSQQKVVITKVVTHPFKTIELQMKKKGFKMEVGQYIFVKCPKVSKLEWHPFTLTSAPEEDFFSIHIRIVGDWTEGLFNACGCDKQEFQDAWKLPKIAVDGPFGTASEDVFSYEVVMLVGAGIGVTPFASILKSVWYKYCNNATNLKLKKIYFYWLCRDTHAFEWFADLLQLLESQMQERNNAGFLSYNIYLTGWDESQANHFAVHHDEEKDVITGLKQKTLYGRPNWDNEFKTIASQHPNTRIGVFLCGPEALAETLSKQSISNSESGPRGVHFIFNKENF

For `CO[C@H]1O[C@H](CO)[C@@H](OC(=O)Nc2ccccc2-c2ccccc2)[C@H](OC(=O)Nc2ccc3c(c2)OCO3)[C@H]1OC(=O)Nc1ccc2c(c1)OCO2`, the z-score in [1] is 1.27 (inactive); in [3], 6.03 (inactive); in experiment [4] it was 1.08 (inactive); in experiment [5], 0.52 (inactive); in experiment [6], 0.666 (inactive); in experiment [7], -0.0053. Further, the z-score in [8] is -2.21 (inactive); in [9], -1.18 (inactive); in experiment [10] it was -2.42. In [2], the composite z-score was 0.809.

Consider `O=C1O[C@@H](c2ccccc2)[C@@H](c2ccccc2)N2[C@@H](c3ccccc3OCCO)[C@]3(C(=O)Nc4ccc(C#CCCO)cc43)[C@@H](C(=O)N3CCCCCCC3)[C@H]12`, for which the z-score in experiment [1] is -0.723 (inactive); in experiment [3], 1.01 (inactive); in experiment [4], 0.83 (inactive); in experiment [5], 0.352 (inactive); in [6], 0.49 (inactive); in experiment [7] it was -0.544. The figures for the z-score in experiment [8], in experiment [9] and in [10] were 1.02 (inactive), 0.486 (inactive) and 1.69, respectively. Further, in experiment [2], the composite z-score is 3.18.

Regarding `CO[C@H]1O[C@H](CO)[C@@H](OC(=O)Nc2ccc3c(c2)OCO3)[C@H](OC(=O)c2cc3ccccc3[nH]2)[C@H]1OC(=O)c1cc2ccccc2[nH]1`, the z-score in experiment [1] was 0.599 (inactive); in experiment [3], 1.48 (inactive); in experiment [4], -0.354 (inactive); in [5] it was -0.739 (inactive); in experiment [6] it was -0.536 (inactive); in experiment [7] it was 1.26. Besides, the z-score in [8] was -3.78 (inactive); in [9], -1.95 (inactive); in experiment [10], -3.47. The composite z-score in experiment [2] is -0.0162.

Take `C=C[C@@H](COC(C)=O)N(C(=O)OC(C)(C)C)S(=O)(=O)c1ccc(Br)cc1`: the z-score in experiment [1] was 0.336 (inactive); in experiment [3], 0.478 (inactive); in [4] it was -0.145 (inactive); in experiment [5], 0.14 (inactive); in experiment [6] it was 0.0566 (inactive); in [7], -0.178. Besides, the z-score in experiment [8] was -1.47 (inactive); in [9], -0.744 (inactive); in experiment [10], -1.23. The composite z-score in experiment [2] was -0.105.

With `COC(=O)C1=CC(CCCO)=CC(C2CC2)N(C)C=C1C(=O)OC` (stereo not given), the z-score in experiment [1] is 1.22 (inactive); in [3] it was 0.731 (inactive); in experiment [4], -0.59 (inactive); in [5] it was 0.482 (inactive); in [6] it was -1.41 (inactive); in [7] it was 1.83. The z-score in experiment [8] was -0.463 (inactive); in [9] it was -0.122 (inactive); in experiment [10] it was 0.663. Besides, the composite z-score in [2] was -0.35.

On to `CCCCN1CC=CC23O[C@@H]4/C=C\CCC(C)OC(=O)C4[C@H]2C(=O)N(C(CO)C(C)C)[C@@H]3C1=O` (stereo not given in full), for which the z-score in experiment [1] is -0.0695 (inactive); in experiment [3], 1.65 (inactive); in experiment [4] it was -0.361 (inactive); in experiment [5], 0.826 (inactive); in experiment [6], 0.406 (inactive); in experiment [7] it was 1.81. In addition, the figures for the z-score in experiment [8], in experiment [9] and in experiment [10] were 1.4 (inactive), -0.506 (inactive) and 2.14, respectively. In experiment [2], the composite z-score turned out to be 0.13.

In the case of `O=C1O[C@@H](c2ccccc2)[C@@H](c2ccccc2)N2[C@@H](c3ccc(O)cc3)[C@]3(C(=O)Nc4ccc(C#CC5(O)CCCCCC5)cc43)[C@@H](C(=O)NC[C@H](O)c3ccccc3)[C@H]12`, the z-score was -0.557 (inactive) in experiment [1]; 0.996 (inactive) in experiment [3]; 0.707 (inactive) in experiment [4]; 1.08 (inactive) in experiment [5]; 0.973 (inactive) in experiment [6]; 0.173 in experiment [7]. In addition, the z-score in experiment [8] was 1.14 (inactive); in [9] it was 0.441 (inactive); in experiment [10] it was 0.0466. Also, the composite z-score in [2] was 0.315.

As for `C=CC[C@]1(C(=O)O)COC(c2ccc(OCCCO)cc2)=N1`, the z-score in experiment [1] was -0.27 (inactive); in [3], 2.23 (inactive); in experiment [4], -0.0432 (inactive); in experiment [5], 0.472 (inactive); in [6], 0.2 (inactive); in experiment [7], -0.331. Moreover, the z-score in experiment [8] is 0.388 (inactive); in experiment [9] it was -0.287 (inactive); in experiment [10], 1.09. The same compound displayed a composite z-score in experiment [2] of 0.0437.

Turning to `COCCOC(=O)N1C(=O)[C@@]2(c3cc(C#Cc4ccc(OC)cc4)ccc31)[C@H](C(=O)Nc1nc3ccccc3s1)[C@H]1C(=O)O[C@H](c3ccccc3)[C@H](c3ccccc3)N1[C@@H]2c1ccc(OCCO)cc1`, the z-score in experiment [1] was -0.221 (inactive); in experiment [3] it was 6.99 (inactive); in experiment [4], 3.22 (inactive); in [5], 1.26 (inactive); in experiment [6], 2.25 (inactive); in experiment [7] it was -0.45. The z-score was 2.03 (inactive) in [8], -1.07 (inactive) in experiment [9] and 0.518 in experiment [10]. The compound also registered a composite z-score in [2] of 0.0524.

As for `CCOC(=O)C[C@H]1[C@H](OC(=O)c2ccc(C(=O)c3ccccc3)cc2)[C@@H](NC(=O)Cc2ccc(OC)cc2)c2cc(OCCCO)ccc2N1C(=O)c1ccccc1`, the z-score was -0.915 (inactive) in experiment [1]; 2.41 (inactive) in [3]; -0.431 (inactive) in experiment [4]; -0.937 (inactive) in experiment [5]; 0.384 (inactive) in experiment [6]; -0.408 in experiment [7]. Also, the z-score in experiment [8] was -1.25 (inactive); in experiment [9], 1.16 (inactive); in experiment [10], 0.303. Further, the composite z-score in experiment [2] is -0.0762.

For the compound `COc1ccc([Si](C)(C)[C@@H]2[C@@H](CCn3cc([C@H](O)c4ccccc4)nn3)O[C@]3(C(=O)N(Cc4ccc(N5CCC5=O)cc4)c4ccccc43)[C@H]2C)cc1`, the z-score in [1] was 0.893 (inactive); in experiment [3], 18.8 (active); in experiment [4], 4.31 (inactive); in [5], 1.66 (inactive); in experiment [6], 1.19 (inactive); in experiment [7] it was 0.759. Also, the results for the z-score in [8], in [9] and in experiment [10] were 0.193 (inactive), 1.08 (inactive) and 1.7, respectively. In experiment [2], the composite z-score is -0.696.

With `COC(=O)CCCCCCC(=O)Nc1ccc(NC(=O)CCCC[P+](c2ccccc2)(c2ccccc2)c2ccccc2)cc1`, the z-score in [1] is -12.4 (active); in experiment [3], 25.6 (active); in experiment [4] it was 9.83 (active); in experiment [5] it was 1.95 (inactive); in experiment [6] it was 1.43 (inactive); in experiment [7], 0.274. In addition, the z-score in [8] is -0.765 (inactive); in [9], 0.429 (inactive); in experiment [10] it was 0.0901. For the same compound, in experiment [2], the composite z-score was -0.0601.

As for `C=C(COC)C(=O)CC[C@@H](OC(=O)c1cccnc1)c1ccc(OCCO)cc1`, the z-score was -0.717 (inactive) in experiment [1]; 7.63 (inactive) in experiment [3]; 2.3 (inactive) in [4]; -1.61 (inactive) in [5]; 1.21 (inactive) in experiment [6]; -0.482 in [7]. Moreover, the z-score in experiment [8] is 0.838 (inactive); in experiment [9], 0.211 (inactive); in [10], -2.85. The compound also yielded a composite z-score in experiment [2] of 0.235.

Values taken from PubChem BioAssay.
